About 79,000 compounds went through this panel and 15% of them were active in at least one assay; those are over-represented in the sample as a whole. No stated cut-off is given here; in the data, active means growth inhibition above about 70%; inactive means the rest.
Legend:
[1] = NCI Yeast Anticancer Drug Screen. Data for the rad50 strain (AID 155);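 further: 0% = growth of vehicle-only cultures of the same strain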; conditions: S. cerevisiae rad50 strain growth inhibition; at 50.0 µM; hits give high values
Summary of the method: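 Inhibition values express reduced yeast growth in compound-treated cultures relative to vehicle-treated controls.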

[2] = NCI Yeast Anticancer Drug Screen. Data for the mec2-1 strain (AID 157); conditions: S. cerevisiae mec2-1 strain, at 50.0 µM, hits give high values
Summary of the method: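 Using mec2-1 yeast: add compound, measure growth, express inhibition versus vehicle-treated cultures.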

[3] = NCI Yeast Anticancer Drug Screen. Data for the sgs1 mgt1 strain (AID 161);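 further: 0% = growth of cultures given vehicle only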; conditions: S. cerevisiae sgs1 mgt1 strain, at 50.0 µM, hits give high values
Summary of the method: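 Compounds are added to genetically altered yeast, and growth is compared with cultures given vehicle alone to give percent inhibition.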

[4] = NCI Yeast Anticancer Drug Screen. Data for the cln2 rad14 strain (AID 165);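 further: 0% = growth equal to vehicle treated cultures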; conditions: S. cerevisiae cln2 rad14 strain, at 50.0 µM, hits give high values
Summary of the method: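 Yeast strain cln2 rad14, bearing defects in cell cycle control and DNA repair, serves as the test system; values reflect growth inhibition compared with vehicle.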

[5] = NCI Yeast Anticancer Drug Screen. Data for the bub3 strain (AID 167); conditions: S. cerevisiae bub3 mutant strain, at 50.0 µM, hits give high values
Summary of the method: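 Steps: expose the mutant yeast strain to compound; grow alongside vehicle-treated cultures; measure growth; express inhibition against the vehicle cultures.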

[6] = NCI Yeast Anticancer Drug Screen. Data for the mlh1 rad18 strain (AID 175); conditions: S. cerevisiae mlh1 rad18 strain growth inhibition; at 50.0 µM; hits give high values
Summary of the method: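 Steps: expose repair-defective yeast to compound; measure growth; express inhibition against vehicle-treated controls.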

Measured: growth inhibition

O=C(Cl)C1CC=C2c3ccccc3CCC2C1C(=O)Cl (stereo unspecified)
inactive: [1] 0.85% | [2] 19.1% | [3] 8.1% | [4] -3.05% | [5] 15.1% | [6] -5.5%

CC(C)CC(NC(=O)COc1cc(Cl)ccc1Cl)C(=O)O (stereo unspecified)
inactive: [1] -4.3% | [2] 19.2% | [3] 6.3% | [4] -18.6% | [5] -3.25% | [6] -40.4%

C1CSC(SCCCSC2SCCCS2)SC1
inactive: [1] -4.1% | [2] 5.3% | [3] -9.9% | [4] -7.1% | [5] -12.2% | [6] -14.1%

COc1cc(/C=C2/Cc3ccccc3C2=O)ccc1O
inactive: [1] 47% | [2] 24.1% | [3] 20.4% | [4] 22.9% | [5] 26.7% | [6] 26.6%

CCCCn1cnc2c(SCCNC(=O)N(C)N=O)ncnc21
inactive: [1] 6.3% | [2] -8.25% | [3] 10.3% | [4] -45.3% | [5] 3.5% | [6] -2.05%

CCC(C)(O)c1cnc(CC(C)C)c(=O)n1O (stereo unspecified)
inactive: [1] 55.5% | [2] 32.9% | [3] 43.3% | [4] 38.7% | [5] 38.4% | [6] 52.2%

O=C(O)c1ccccc1Oc1ccc([N+](=O)[O-])cc1[N+](=O)[O-]
inactive: [1] 4.3% | [2] 16.8% | [3] 32% | [4] -82% | [5] 26.8% | [6] 20.1%

Cc1[nH]c(=O)nc(N/N=C/c2ccc(Cl)cc2)c1C(=O)Nc1ccc(Cl)cc1
inactive: [1] -5.35% | [2] 16.4% | [3] -3.9% | [4] 1.65% | [5] -34.4% | [6] -12.5%

CC(=O)OCC1OC(n2cnc(C(N)=S)c2N)C(OC(C)=O)C1OC(C)=O (stereo unspecified)
inactive: [1] 2.3% | [2] 15.8% | [3] 11.4% | [4] -10.4% | [5] -2.35% | [6] 21.2%

CC(=O)Nc1ccc(C(=O)C=O)cc1
inactive: [1] -1.45% | [2] -4.4% | [3] 4.2% | [4] 26.5% | [5] -13.9% | [6] -40.8%

Cc1nn2c(C(=O)O)nnc2s1
inactive: [1] -0.3% | [2] 5.25% | [3] 7.7% | [4] -21.8% | [5] -16.6% | [6] -13.8%

C=C(C)C(=O)Nc1ccc(NS(=O)(=O)c2ccc(C(C)CC)cc2)c(O)c1 (stereo unspecified)
inactive: [1] 9.3% | [2] -8.7% | [3] 18.1% | [4] 35.5% | [5] 14.9% | [6] 1.2%

O=[N+]([O-])c1ccc(N/N=C(/c2ccc3ccccc3c2)c2ccccc2F)c([N+](=O)[O-])c1
inactive: [1] -9% | [2] -4.6% | [3] -12.2% | [4] -12% | [5] -1.85% | [6] -13.6%

O=C1/C(=C/c2ccc(O)cc2)CCC1CNc1ccc(Cl)cc1 (stereo unspecified)
inactive: [1] 14.8% | [2] 12.6% | [3] -2.6% | [4] 18.1% | [5] 5.55% | [6] 39.9%

Oc1ccc(O)c(CCCc2cc(O)ccc2O)c1
inactive: [1] 13.3% | [2] 7.8% | [3] -2.25% | [4] 0.5% | [5] 6.95% | [6] 49.5%

CC(=O)NNC(=S)N/C=C(\C#N)c1nc2ccccc2s1
inactive: [1] 22.2% | [2] 12.2% | [3] -17.2% | [4] 18.4% | [5] -10.7% | [6] 12.1%

N#CC(NNC(=O)Cc1ccccc1)c1c(O)ccc2ccccc12 (stereo unspecified)
inactive: [1] 7.45% | [2] -4.9% | [3] 4.5% | [4] -18.2% | [5] -3.15% | [6] -7.25%

NS(=O)(=O)c1ccc(Nc2c3ccccc3nc3cc(Cl)ccc23)cc1
inactive: [1] 25.6% | [2] -17.8% | [3] 6.9% | [4] 3.3% | [5] -8.5% | [6] -13.3%

Cc1cc(Br)c(I)c([N+](=O)[O-])c1
inactive: [1] 34.5% | [2] 27.6% | [3] 17.8% | [4] 13.3% | [5] 7.45% | [6] 6.25%

COc1ccc(CC(N)C(=O)NC2C(CO)OC(n3cnc4c(N)ncnc43)C2O)cc1 (stereo unspecified)
inactive: [1] 5.65% | [2] -28.6% | [3] -1.6% | [4] -74.3% | [5] -0.25% | [6] -12.8%

Cc1nc2c(sc(=S)n2-c2ccccc2)c2nc3ccccc3n12
inactive: [1] -9.35% | [2] -15.7% | [3] 7.7% | [4] -1.2% | [5] -2.55% | [6] -20.6%

Cc1cccc(N=Nc2ccc(N=Nc3c(O)ccc4ccccc34)cc2C)c1
inactive: [1] -3.5% | [2] 2.85% | [3] 16.4% | [4] 0.65% | [5] 17.3% | [6] 11.2%

COc1ccc(/C(N)=N/OCc2ccc(C#N)cc2)cc1
inactive: [1] -13.5% | [2] -21.4% | [3] -3.2% | [4] 10.3% | [5] 20.7% | [6] -25.8%

CC1CC(=O)Nc2ncnc(N)c21 (stereo unspecified)
inactive: [1] -25.1% | [2] -2.45% | [3] 2.3% | [4] -4.7% | [5] 5.3% | [6] -9%

CC(=O)N(c1ccccn1)c1ccccn1
inactive: [1] -15.3% | [2] -10.2% | [3] -19.9% | [4] -54.5% | [5] 0.5% | [6] -31.2%

Cc1ccc(NC(=O)/C(Cc2nc3ccc([N+](=O)[O-])cc3[nH]c2=O)=N\NC(=O)C[n+]2ccccc2)c(C)c1
inactive: [1] -7.5% | [2] -9.25% | [3] -4.3% | [4] 14.9% | [5] 15.3% | [6] -7.65%

C=C1CC(C)(Cn2cnc3c(=O)[nH]cnc32)OC1=O (stereo unspecified)
inactive: [1] 18.1% | [2] 22.7% | [3] 12.9% | [4] 8% | [5] 16.6% | [6] 21.6%

CC1(C)OC(=O)C=C(O)O1.CC1(C)OC(=O)C=C(O)O1.CCO.Oc1ccc2c(c1)CCC2.[Ti]
inactive: [1] -15.7% | [2] -13.5% | [3] -29.1% | [4] 20.4% | [5] -5.05% | [6] 6.75%

CC(C)=CC(=O)OC(C)(C)C
inactive: [1] 11.4% | [2] 1.65% | [3] 3.35% | [4] 6.1% | [5] 7.05% | [6] 23.7%

N#CC(CC(=O)c1ccccc1)c1ccc(Cl)cc1 (stereo unspecified)
inactive: [1] 1% | [2] 4.45% | [3] -6.7% | [4] -79.2% | [5] 41.4% | [6] -13.7%

CC(=O)Nc1ccc(C(=O)NN2C(=O)C(Cl)C2c2ccccc2O)cc1 (stereo unspecified)
inactive: [1] -24.8% | [2] -16.3% | [3] -45.9% | [4] 0.15% | [5] -38.1% | [6] -32.9%

CC1CC(C)(C)C(C[NH-])C1[NH-].[Cl][Pt+2][Cl] (stereo unspecified)
inactive: [1] 23.8% | [2] 20.5% | [3] 34.3% | [4] 24.1% | [5] 28.9% | [6] 28.1%

Cc1ccc2[nH]c(=O)[nH]c2c1
inactive: [1] -13.6% | [2] -6.2% | [3] -0.25% | [4] -5.3% | [5] 2.15% | [6] -22.4%

CC(C)CC(C)Cc1ccncc1 (stereo unspecified)
inactive: [1] 0.4% | [2] 1.65% | [3] 24.8% | [4] 11.8% | [5] -1.65% | [6] -5%

C=C(C)c1ccc(C(=C)C)cc1
inactive: [1] -45.9% | [2] -40.9% | [3] -38.2% | [4] -3.9% | [5] -23.9% | [6] -40.5%

CCOC(=O)COc1ccc(C)c2c1C(=O)CC2
inactive: [1] -11.2% | [2] -12.9% | [3] -13.2% | [4] -25.9% | [5] -19.1% | [6] -9.9%

— PubChem BioAssay (NCI)
